The source of these data is paper PMC7862700, “An all-to-all approach to the identification of sequence-specific readers for epigenetic DNA modifications on cytosine”.

What all share (assay): DAPPL (digital affinity profiling via proximity ligation, sequencing); 10 mM Tris-HCl pH 7.5, 50 mM NaCl, 1 mM DTT, 4% glycerol, room temperature, 30 min; GST-TFs on glutathione beads, 16-mer random dsDNA library, 0.1% formaldehyde crosslink after washing; high values mean tight binding
Holding throughout (conditions): protein: recombinant; tags: N-terminal GST; dsDNA, one strand shown

One assay concerns the target T1, ELK1 (Homo sapiens, UniProt P19419 1-428).
T1 sequence: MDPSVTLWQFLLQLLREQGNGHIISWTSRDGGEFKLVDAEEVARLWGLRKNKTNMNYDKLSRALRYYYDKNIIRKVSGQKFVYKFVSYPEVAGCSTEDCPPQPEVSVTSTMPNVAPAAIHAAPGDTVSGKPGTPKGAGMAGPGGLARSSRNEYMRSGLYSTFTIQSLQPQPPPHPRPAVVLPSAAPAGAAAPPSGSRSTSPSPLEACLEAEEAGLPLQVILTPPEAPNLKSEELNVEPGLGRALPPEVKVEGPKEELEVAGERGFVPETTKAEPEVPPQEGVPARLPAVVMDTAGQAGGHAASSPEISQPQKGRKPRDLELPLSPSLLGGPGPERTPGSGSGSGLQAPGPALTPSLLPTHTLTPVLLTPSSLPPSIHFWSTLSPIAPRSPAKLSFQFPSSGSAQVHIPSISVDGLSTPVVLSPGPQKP
An outline of the steps: (§1)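 Beads coated with glutathione captured GST-fused human transcription factors that had been expressed in yeast, and the factors were then given DNA barcodes and pooled with a tag-only sample. The pools were incubated with 200 nmole of a random double-stranded 16-mer DNA library in Tris/NaCl/DTT/glycerol buffer for 30 min at room temperature, washed, crosslinked with 0.1% formaldehyde and proximity-ligated with BsaI/T4 ligase at 37 °C for 1 h. PCR amplification and Illumina NextSeq500 sequencing came last. Binding signal is each hexamer's read frequency for a factor divided by its frequency for the tag-only sample.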

Another assay deals with T2, GABPA (Homo sapiens, UniProt Q06546 1-454).
T2 sequence: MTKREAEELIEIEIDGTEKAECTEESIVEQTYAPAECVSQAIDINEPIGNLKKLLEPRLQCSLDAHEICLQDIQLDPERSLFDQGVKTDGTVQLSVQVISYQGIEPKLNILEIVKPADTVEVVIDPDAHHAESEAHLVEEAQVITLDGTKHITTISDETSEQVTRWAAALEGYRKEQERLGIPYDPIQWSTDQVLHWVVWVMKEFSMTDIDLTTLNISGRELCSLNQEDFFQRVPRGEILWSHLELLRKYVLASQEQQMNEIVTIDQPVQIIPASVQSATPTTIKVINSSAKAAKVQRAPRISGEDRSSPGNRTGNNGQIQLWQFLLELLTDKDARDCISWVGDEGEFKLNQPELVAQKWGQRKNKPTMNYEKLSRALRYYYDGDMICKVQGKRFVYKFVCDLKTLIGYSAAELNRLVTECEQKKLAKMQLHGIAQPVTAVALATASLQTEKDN
In outline:
as §1

The next assay has as its target T3, ERG (Homo sapiens, UniProt P11308 1-479).
T3 sequence: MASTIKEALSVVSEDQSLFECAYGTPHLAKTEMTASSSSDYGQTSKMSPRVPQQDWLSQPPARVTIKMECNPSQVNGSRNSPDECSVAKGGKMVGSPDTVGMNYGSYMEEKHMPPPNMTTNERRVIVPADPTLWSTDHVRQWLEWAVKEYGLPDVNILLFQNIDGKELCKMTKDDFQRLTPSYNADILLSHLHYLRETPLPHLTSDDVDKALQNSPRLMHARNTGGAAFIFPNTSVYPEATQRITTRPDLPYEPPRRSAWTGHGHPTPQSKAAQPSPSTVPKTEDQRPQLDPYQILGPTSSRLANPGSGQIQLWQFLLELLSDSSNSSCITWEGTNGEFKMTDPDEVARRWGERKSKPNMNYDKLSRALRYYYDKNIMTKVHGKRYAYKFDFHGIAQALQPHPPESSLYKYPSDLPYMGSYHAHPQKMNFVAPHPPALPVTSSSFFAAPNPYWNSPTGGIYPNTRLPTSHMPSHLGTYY
An outline of the steps: as §1

For the next assay, the target named is ELF1 (Homo sapiens, UniProt P32519 1-619). In outline: as §1
Another assay deals with T4, EHF (Homo sapiens, UniProt Q9NZC4 1-300).
T4 sequence: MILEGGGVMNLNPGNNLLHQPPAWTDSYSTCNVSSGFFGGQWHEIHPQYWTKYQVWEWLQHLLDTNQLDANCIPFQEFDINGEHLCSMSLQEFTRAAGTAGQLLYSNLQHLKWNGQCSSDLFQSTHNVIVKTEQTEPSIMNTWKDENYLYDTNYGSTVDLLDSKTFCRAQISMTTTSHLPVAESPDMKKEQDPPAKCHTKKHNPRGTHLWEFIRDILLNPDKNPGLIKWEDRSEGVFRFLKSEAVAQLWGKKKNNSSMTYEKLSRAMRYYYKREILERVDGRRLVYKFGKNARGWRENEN
In outline: as §1

A further assay concerns the target SPI1 (Homo sapiens, UniProt P17947 1-270). In outline: as §1
The next assay has as its target T5, FEV (Homo sapiens, UniProt Q99581 1-238).
T5 sequence: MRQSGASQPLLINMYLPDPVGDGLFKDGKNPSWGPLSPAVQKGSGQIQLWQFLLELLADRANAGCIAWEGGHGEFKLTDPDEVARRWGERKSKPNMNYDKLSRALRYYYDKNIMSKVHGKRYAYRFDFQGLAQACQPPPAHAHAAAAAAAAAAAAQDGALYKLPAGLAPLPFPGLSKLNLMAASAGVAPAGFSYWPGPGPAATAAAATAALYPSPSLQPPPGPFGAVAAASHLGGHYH
In outline:
as §1

A further assay deals with ETV5 (Homo sapiens, UniProt P41161 1-510). An outline of the steps:
as §1

The target in a further assay is ELF4 (Homo sapiens, UniProt Q99607 1-663). An outline of the steps:
as §1

For the next assay, the target named is T6, ETV2 (Homo sapiens, UniProt O00321 1-342).
T6 sequence: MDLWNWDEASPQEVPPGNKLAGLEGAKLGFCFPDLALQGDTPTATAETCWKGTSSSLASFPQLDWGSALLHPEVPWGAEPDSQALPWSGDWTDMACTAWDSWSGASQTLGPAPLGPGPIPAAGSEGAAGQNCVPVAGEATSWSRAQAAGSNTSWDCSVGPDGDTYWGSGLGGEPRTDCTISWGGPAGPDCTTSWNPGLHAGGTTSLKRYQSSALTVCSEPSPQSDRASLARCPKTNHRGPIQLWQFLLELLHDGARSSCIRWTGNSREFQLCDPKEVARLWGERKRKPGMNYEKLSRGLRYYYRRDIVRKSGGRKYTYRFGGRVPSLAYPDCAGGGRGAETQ
In outline: as §1

For the next assay, the target named is ETV1 (Homo sapiens, UniProt P50549 1-477). An outline of the steps: as §1
In the next assay the target is T7, ERF (Homo sapiens, UniProt P50548 1-548).
T7 sequence: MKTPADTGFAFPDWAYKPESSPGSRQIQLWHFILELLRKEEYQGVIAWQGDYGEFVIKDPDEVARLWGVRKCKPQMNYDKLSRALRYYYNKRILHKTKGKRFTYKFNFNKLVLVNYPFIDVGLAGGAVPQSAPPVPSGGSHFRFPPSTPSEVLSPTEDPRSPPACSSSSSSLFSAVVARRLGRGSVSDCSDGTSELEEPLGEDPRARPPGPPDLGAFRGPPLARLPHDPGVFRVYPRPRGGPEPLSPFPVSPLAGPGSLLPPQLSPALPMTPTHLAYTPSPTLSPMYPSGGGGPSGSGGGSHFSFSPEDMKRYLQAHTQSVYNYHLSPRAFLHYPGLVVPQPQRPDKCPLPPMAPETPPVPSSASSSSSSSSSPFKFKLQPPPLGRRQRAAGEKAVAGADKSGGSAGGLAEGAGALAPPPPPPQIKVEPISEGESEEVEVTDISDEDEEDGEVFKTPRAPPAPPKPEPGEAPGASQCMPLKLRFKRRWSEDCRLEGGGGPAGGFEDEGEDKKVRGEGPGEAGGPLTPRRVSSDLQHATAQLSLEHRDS
In outline: as §1

The target in a further assay is T8, ETV3L (Homo sapiens, UniProt Q6ZN32 1-361).
T8 sequence: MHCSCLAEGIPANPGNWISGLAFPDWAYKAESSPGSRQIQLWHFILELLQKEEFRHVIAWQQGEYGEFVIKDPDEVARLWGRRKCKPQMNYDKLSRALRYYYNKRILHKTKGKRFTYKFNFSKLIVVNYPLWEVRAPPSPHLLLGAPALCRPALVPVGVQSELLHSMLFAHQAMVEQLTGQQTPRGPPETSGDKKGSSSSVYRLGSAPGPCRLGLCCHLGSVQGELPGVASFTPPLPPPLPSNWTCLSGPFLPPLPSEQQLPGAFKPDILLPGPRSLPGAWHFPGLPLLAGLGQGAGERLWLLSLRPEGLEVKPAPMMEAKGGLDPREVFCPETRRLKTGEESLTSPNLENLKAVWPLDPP
In outline:
as §1

The target of the next assay is T9, ETS2 (Homo sapiens, UniProt P15036 1-469).
T9 sequence: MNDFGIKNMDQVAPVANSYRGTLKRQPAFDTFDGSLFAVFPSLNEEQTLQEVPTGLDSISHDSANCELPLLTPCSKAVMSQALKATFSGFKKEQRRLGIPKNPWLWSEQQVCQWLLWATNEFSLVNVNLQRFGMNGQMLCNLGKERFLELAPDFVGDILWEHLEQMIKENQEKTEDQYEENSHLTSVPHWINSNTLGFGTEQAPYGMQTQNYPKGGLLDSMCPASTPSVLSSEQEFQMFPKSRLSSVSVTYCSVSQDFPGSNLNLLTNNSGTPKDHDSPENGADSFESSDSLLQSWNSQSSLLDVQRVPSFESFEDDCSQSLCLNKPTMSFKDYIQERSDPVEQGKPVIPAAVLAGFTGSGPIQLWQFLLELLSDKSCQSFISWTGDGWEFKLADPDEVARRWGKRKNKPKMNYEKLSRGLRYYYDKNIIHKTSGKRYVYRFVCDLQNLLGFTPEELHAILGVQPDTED
An outline of the steps: as §1

For the next assay, the target named is T10, SPDEF (Homo sapiens, UniProt O95238 1-335).
T10 sequence: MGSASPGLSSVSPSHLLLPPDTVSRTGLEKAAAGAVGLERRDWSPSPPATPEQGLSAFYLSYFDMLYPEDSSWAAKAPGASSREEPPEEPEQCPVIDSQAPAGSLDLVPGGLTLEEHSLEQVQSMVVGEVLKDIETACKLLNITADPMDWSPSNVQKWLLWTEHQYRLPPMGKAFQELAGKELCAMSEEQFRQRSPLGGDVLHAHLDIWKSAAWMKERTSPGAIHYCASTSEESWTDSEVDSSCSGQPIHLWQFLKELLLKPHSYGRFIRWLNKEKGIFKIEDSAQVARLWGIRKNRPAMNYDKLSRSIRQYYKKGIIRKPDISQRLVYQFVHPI
In outline:
as §1

The target of the next assay is T11, ETV7 (Homo sapiens, UniProt Q9Y603 1-341).
T11 sequence: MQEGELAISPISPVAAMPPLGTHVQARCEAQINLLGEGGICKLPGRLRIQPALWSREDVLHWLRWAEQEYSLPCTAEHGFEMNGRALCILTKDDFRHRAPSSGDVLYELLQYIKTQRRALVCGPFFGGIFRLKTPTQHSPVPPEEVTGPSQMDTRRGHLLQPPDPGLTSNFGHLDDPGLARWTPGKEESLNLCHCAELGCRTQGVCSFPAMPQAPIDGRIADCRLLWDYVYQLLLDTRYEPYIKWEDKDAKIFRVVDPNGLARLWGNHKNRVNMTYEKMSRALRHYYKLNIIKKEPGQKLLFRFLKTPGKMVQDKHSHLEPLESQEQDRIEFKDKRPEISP
An outline of the steps:
as §1

In a further assay the target is T12, ETV3 (Homo sapiens, UniProt P41162-2 1-143).
T12 sequence: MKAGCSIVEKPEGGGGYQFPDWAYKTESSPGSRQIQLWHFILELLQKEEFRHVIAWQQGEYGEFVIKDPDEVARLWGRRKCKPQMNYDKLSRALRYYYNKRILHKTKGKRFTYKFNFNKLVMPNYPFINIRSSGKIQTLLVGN
In outline:
as §1

The target of the next assay is ETV6 (Homo sapiens, UniProt P41212 1-452). In outline: as §1
Sequence of ETV6 (P41212 whole entry): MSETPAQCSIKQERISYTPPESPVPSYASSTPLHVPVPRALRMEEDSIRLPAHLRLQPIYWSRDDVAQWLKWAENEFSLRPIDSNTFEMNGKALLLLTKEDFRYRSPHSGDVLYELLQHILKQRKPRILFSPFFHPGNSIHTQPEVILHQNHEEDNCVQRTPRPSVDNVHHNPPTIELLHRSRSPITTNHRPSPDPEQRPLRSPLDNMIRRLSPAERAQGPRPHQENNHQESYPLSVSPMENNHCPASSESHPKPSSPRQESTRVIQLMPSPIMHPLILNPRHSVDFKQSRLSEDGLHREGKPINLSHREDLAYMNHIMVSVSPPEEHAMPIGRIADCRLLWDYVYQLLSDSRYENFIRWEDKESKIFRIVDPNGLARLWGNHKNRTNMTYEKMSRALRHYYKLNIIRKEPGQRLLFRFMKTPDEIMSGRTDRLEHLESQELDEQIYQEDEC

Sequence of ETV1 (P50549 whole entry): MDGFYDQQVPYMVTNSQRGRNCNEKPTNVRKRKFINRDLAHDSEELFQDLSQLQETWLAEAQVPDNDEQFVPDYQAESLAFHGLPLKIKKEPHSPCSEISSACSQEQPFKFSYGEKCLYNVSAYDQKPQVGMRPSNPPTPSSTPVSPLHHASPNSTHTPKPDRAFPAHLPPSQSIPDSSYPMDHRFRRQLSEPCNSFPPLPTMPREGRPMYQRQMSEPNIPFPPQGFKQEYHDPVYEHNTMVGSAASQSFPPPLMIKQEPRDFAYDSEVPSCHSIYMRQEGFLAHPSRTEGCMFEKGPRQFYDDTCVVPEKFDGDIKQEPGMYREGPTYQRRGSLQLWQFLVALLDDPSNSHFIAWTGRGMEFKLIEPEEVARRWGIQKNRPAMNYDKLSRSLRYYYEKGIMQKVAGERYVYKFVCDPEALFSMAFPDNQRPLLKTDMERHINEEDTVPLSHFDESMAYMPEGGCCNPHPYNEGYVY
Sequence of ELF4 (Q99607 whole entry): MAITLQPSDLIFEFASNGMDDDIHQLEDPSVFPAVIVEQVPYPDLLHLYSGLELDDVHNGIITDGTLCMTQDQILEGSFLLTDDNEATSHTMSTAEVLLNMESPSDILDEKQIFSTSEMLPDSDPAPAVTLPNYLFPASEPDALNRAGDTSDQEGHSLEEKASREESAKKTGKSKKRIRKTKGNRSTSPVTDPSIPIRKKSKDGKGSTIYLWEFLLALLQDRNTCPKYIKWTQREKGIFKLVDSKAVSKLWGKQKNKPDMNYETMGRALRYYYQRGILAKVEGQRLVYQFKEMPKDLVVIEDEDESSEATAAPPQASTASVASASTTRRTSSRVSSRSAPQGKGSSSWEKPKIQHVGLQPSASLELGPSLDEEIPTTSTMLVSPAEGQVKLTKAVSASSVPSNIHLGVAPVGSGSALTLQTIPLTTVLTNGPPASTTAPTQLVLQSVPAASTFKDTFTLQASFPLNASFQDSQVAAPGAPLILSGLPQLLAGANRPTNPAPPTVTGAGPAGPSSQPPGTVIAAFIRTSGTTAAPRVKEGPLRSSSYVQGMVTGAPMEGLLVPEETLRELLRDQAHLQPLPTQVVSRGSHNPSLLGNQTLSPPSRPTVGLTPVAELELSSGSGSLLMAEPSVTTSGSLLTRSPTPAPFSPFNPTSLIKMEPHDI
Sequence of ETV5 (P41161 whole entry): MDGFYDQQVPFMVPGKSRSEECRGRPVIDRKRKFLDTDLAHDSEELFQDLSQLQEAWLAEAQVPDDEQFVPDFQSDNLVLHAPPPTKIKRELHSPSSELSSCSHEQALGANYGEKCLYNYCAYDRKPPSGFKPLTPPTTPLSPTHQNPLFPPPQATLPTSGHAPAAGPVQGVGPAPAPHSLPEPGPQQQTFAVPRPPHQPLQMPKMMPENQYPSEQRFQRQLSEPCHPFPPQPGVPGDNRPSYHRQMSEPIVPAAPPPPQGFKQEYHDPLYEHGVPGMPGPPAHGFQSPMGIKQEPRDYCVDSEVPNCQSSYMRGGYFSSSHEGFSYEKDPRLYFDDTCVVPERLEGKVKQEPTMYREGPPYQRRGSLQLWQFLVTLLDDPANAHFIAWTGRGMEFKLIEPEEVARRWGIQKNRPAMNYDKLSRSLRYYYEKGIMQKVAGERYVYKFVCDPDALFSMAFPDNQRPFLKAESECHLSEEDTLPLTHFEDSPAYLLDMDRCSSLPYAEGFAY
Sequence of ELF1 (P32519 whole entry): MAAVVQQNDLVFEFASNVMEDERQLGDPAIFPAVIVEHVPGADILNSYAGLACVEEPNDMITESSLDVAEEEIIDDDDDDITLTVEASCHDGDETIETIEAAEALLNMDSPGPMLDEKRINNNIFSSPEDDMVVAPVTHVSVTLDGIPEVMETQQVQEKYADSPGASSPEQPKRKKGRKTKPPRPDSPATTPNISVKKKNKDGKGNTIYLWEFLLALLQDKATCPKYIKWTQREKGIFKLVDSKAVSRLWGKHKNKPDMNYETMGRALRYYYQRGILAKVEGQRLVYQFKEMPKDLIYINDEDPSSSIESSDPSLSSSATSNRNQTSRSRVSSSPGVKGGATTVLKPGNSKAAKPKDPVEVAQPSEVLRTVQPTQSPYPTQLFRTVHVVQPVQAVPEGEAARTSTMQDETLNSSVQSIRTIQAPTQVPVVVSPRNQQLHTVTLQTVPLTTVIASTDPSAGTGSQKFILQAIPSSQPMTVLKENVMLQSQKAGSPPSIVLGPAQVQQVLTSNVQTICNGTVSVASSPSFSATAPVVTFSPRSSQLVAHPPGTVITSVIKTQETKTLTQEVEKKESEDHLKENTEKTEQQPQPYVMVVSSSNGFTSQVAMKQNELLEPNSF

On to ACGCCG, for which the binding signal with ELK1 is 1.11 fold enrichment (6-mer frequency, TF over GST control); in the assay with GABPA, 1.11 fold enrichment (6-mer frequency, TF over GST control); in the assay with ERG, 1.02 fold enrichment (6-mer frequency, TF over GST control); with ELF1, 1.13 fold enrichment (6-mer frequency, TF over GST control); in the assay with EHF it was 1.14 fold enrichment (6-mer frequency, TF over GST control); in the assay with SPI1, 1.09 fold enrichment (6-mer frequency, TF over GST control). The binding signal is 1.14 fold enrichment (6-mer frequency, TF over GST control) with FEV; 1.12 fold enrichment (6-mer frequency, TF over GST control) with ETV5; 1.07 fold enrichment (6-mer frequency, TF over GST control) with ELF4; 1.07 fold enrichment (6-mer frequency, TF over GST control) with ETV2; 1.11 fold enrichment (6-mer frequency, TF over GST control) in the assay with ETV1; 1.12 fold enrichment (6-mer frequency, TF over GST control) with ERF. For the same sequence, the binding signal was 1.08 fold enrichment (6-mer frequency, TF over GST control) with ETV3L; 1.01 fold enrichment (6-mer frequency, TF over GST control) in the assay with ETS2; 1.04 fold enrichment (6-mer frequency, TF over GST control) with SPDEF; 1.14 fold enrichment (6-mer frequency, TF over GST control) with ETV7; 1.05 fold enrichment (6-mer frequency, TF over GST control) with ETV3; 1.14 fold enrichment (6-mer frequency, TF over GST control) with ETV6.
